Sampled rows, rich in hits. Any-hit rate of the full collection: about 19%.
IL1B secr inh: inflammasome signaling inhibition, IL-1 beta readout. THP-1 LPS/ATP IL-1B secretion, AlphaLISA, 16 h; active compounds read low. AID 743279. actives 4.7% (n = 360,000). activity change, % at 57.5 µM; in the data active means activity change below about -50%; inconclusive means mostly about -30% to -49%
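THP-1 cells pretreated 1 hr with compounds (up to 57.5 uM final), then stimulated with LPS (250 ng/mL final) plus ATP (1.25 mM final); secreted IL-1B measured by AlphaLISA after 16 hr, decreased signal indicating inhibition.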
TDP1 cell CPT: DT40-hTDP1 cell growth loss with CPT; chicken DT40 Tdp1-/-;hTDP1 cells + 20 nM CPT, ATP luminescence, 48 h; Potency, µM (doses to about 46.2 µM), hits mostly inhibitors; actives 12% (n = 420,000); further: nearly all actives have a fitted effect of over 55% in size
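Chicken DT40 Tdp1-/- cells complemented with human TDP1, 400 cells/well, exposed to compounds plus 20 nM camptothecin for at least 48 h at 37 C; viability read as ATP content by CellTiter-Glo luminescence.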
HT1080-NT tox: kills 2HG-producing HT-1080-NT fibrosarcoma cells. actives 1.6% (n = 360,000). Potency, µM (doses to about 46.1 µM), actives largely listed as cytotoxic. HT-1080-NT fibrosarcoma viability, CellTiter-Glo ATP luminescence, 48 h;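 further: NT is the 2HG producing partner of a matched IDH1 knockdown line; nearly all actives have a fitted effect of over 55% in size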
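A 48-hour cytotoxicity screen used HT-1080-NT cells plated 2 hours before compound delivery. ATP-based CellTiter-Glo luminescence measured viability, normalized to DMSO and no-cell controls.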
TDP1 cell noCPT: qHTS for Inhibitors of human tyrosyl-DNA phosphodiesterase 1 (TDP1): qHTS in cells in absence of CPT; DT40 Tdp1-/- hTDP1 cells, no CPT, ATP luminescence, 48 h; Potency, µM (top dose mostly 46.2 µM), actives largely listed as inhibitors; actives 15% (n = 420,000); AID 686978, 2013; further: nearly all actives have a fitted effect of over 55% in size
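DT40 Tdp1-/-;hTDP1 cells, no CPT (DMSO vehicle only), 400 cells/well; compounds pin-transferred; ≥48 hr, 37 °C; CellTiter-Glo 30 min RT dark, luminescence read.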
HT1080 IDH1KD tx: HT-1080 IDH1 knockdown cell toxicity (counter line) | actives 2% (n = 360,000) | Potency, µM (doses to about 46.1 µM), usual class: cytotoxic | AID 686971 | HT-1080 IDH1 knockdown viability, ATP luminescence, 48 h
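Luminescent ATP read-out (CellTiter-Glo, 10 min at room temperature) after 48 h compound exposure at 37 °C gave viability of IDH1-knockdown HT-1080 cells. Activity was normalised to DMSO and cell-free wells, then fitted as concentration-response curves.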
Numbers stand for hits; i = inactive; ? = inconclusive; nt = no result shown; ! = a repeat was not active. Unless noted, the call rests on the fitted dose curve; in most records, active means well fitted curve in the direction sought with a large enough effect; inconclusive means small, poorly fitted or top-dose-only effect, or another doubt; inactive means no such curve, though single readings can be large; an effect the other way counts as inactive or inconclusive.

SMILES	IL1B secr inh	TDP1 cell CPT	HT1080-NT tox	TDP1 cell noCPT	HT1080 IDH1KD tx
CN(Cc1ccccc1)C(=O)c1cccc(NC(=O)Cc2cccc(NC(=O)C3CCN(C(=O)C4CCC4)CC3)c2)c1	i	?	i	?	i
CCc1cccc(NC(=O)CSC2=Nc3ccccc3N=C(c3ccc(F)cc3)C2)c1	nt	21µM	nt	13µM	nt
O=C(c1ccco1)N1CCN(S(=O)(=O)c2cccc(Cl)c2)CC1	i	i	i	i	i
O=C(O)c1cn(Cc2ccccc2)c2ccccc2c1=O	i	i	i	i	i
Cc1cccc(N2CCN(C(=O)C3CCCN(S(=O)(=O)c4c(C)noc4C)C3)CC2)c1C (centres undefined)	i	23.1µM	i	23.1µM	i
Cc1ccc(-c2nc(SCC(=O)N(C)c3c(N)n(Cc4ccccc4)c(=O)[nH]c3=O)n[nH]2)cc1	i	i	i	i	i
COc1ccc(NC(=O)CN2CCN(S(=O)(=O)c3ccc(Cl)cc3)CC2)cc1	i	i	i	?	i
CC(=O)c1cccc(CN2CCC(CO)(CCCc3ccccc3)CC2)c1	i	?	i	23.1µM	i
Fc1ccc(Nc2ccnc(-c3ccccc3C(F)(F)F)n2)cc1	nt	12µM	nt	?	nt
CNc1nc(Cl)nc(Nc2ccccc2)n1	i	i	i	i	i
COc1ccc2[nH]c3c(c2c1)CCN1C(=O)C(CC(=O)NCc2ccco2)C[C@H](C(=O)N2CCCCC2)[C@@]31C (some centres undefined)	i	i	i	?	i
COc1ccc(OC)c(C2CC(=O)c3c([nH]c(C(=O)OC4CCC(C)CC4)c3C)C2)c1 (centres undefined)	nt	14.6µM	nt	8.2µM	nt
O=Cc1ccc(OCc2cn(CC(=O)c3ccc(O)cc3)nn2)cc1	i	i	i	i	i
CCN(CC)CCCN(C(=O)c1ccco1)c1nc(-c2ccc(Cl)cc2)cs1	-67.4	?	23.1µM	?	14.6µM
CCC1CN(C(=O)N2CCC(C(=O)NCc3ccc(C)o3)CC2)c2cc(C)ccc2O1 (centres undefined)	i	16.4µM!	i	?	i
O=C(COC(=O)CNC(=O)c1ccc(Cl)c([N+](=O)[O-])c1)NC(=O)CN1CCCC1=O	i	i	i	i	i
Cc1ccc(NS(=O)(=O)c2ccc(C(=O)NC3CCN(Cc4ccccc4)CC3)cc2)cc1	-93.5	14.6µM	?	14.6µM	i
Cc1c(Cl)cccc1NC(=O)C1CCCN(c2nnc(-n3c(C)ccc3C)s2)C1 (centres undefined)	nt	?	nt	16µM	nt
COc1cc2oc(=O)cc(-c3ccc(-c4ccc(C)cc4)cc3)c2c(OC)c1OC	i	?	i	?	i
O=C(CSc1nnnn1-c1ccc(Cl)cc1)NC1CCS(=O)(=O)C1 (centres undefined)	i	i	i	i	i
COc1cccc(NC(=O)N(C)C[C@@H]2OCc3cnnn3CCCC(=O)N([C@H](C)CO)C[C@@H]2C)c1	i	i	i	i	i
O=C(CN1C(=O)S/C(=C\c2ccccc2Cl)C1=O)NCCCn1ccnc1	i	i	i	?	i
Cc1csc(NC(=O)CSc2nc3[nH]c(=O)cc(O)c3s2)n1	-105	21µM	5.8µM	15µM	5.2µM
CCCCN(CC(=O)NCc1ccc(Cl)cc1)S(=O)(=O)c1ccc2c(c1)OCCO2	i	?	i	23.1µM	i
OC(c1ccc(F)c(F)c1)c1ncc(-c2ccc(F)cc2)[nH]1 (centres undefined)	i	?	i	i	i
SMILES	IL1B secr inh	TDP1 cell CPT	HT1080-NT tox	TDP1 cell noCPT	HT1080 IDH1KD tx
Cc1nc2c(-c3ccccc3)c(C)[nH]n2c(=O)c1Cc1ccccc1	i	?	i	?	?
Cn1c(CC(=O)Nc2ccccc2C(F)(F)F)c(Sc2ccccc2)c2ccccc21	i	i	i	i	i
COc1ccc(C(=O)Oc2cc(/C=N/NC(N)=S)ccc2OC)cc1	i	i	i	i	i
CCOCCCNC(=O)C(NC(=O)C1CCC(=O)N1)c1ccc(C)cc1 (centres undefined)	i	i	i	i	i
COC(=O)c1ccc(-c2nc3ccccc3[nH]2)cc1	i	?	?	23µM	?
COc1ccccc1C/C(N)=N/OC(=O)c1ccco1	i	21µM	i	i	i
CCCS/C(N)=N/N=C/c1cc(C)ccc1O	-51	0.73µM	i	0.82µM	?
CCn1c(SCC(=O)N/N=C/c2c[nH]c3ccccc23)nnc1-c1ccc(C(C)(C)C)cc1	i	?	?	?	?
COc1ccc(CN2C(=O)N(c3cccc(C)c3)C(=O)C2CC(=O)Nc2ccc(F)cc2)cc1OC (centres undefined)	nt	i	nt	?	nt
O=C(CN1C(=O)NC2(CCCCCC2)C1=O)Nc1ccc2c(c1)CCC2	i	?	i	11.6µM	i
O=c1cc(N2CCOCC2)oc2c(-c3ccccc3)cccc12	nt	8.2µM	nt	7.31µM	nt
c1ccc(N=c2nc(-c3ccccc3)n(-c3ccccc3)s2)cc1	nt	6.3µM	nt	5.6µM	nt
CC1(C(=O)O)CCCN1C(=O)c1cccc(OC(F)(F)F)c1 (centres undefined)	i	i	i	i	i
CCc1ccc(OCC(=O)c2c(O)c3ccccc3oc2=O)cc1	i	?	i	23.1µM	i
Cc1c(CC(=O)N2CCC(O)CC2)c(=O)oc2cc3c(cc12)CCC1(CCCCC1)O3	i	?	i	?	i
CCOC(=S)SCC(=O)Nc1nc(-c2ccc(Br)cc2)cs1	-100	4.6µM	7.3µM	4.6µM	6.5µM
CCNc1sc(S(C)(=O)=O)nc1S(=O)(=O)c1ccc(Cl)cc1	?	i	i	i	i
O=C(NCc1nnnn1-c1ccc(F)cc1)c1ccc([N+](=O)[O-])o1	-97	?	?	?	12µM
CC(C)(C)c1ccc(OCC(=O)N/N=C/c2cc(Br)ccc2OC(=O)c2ccco2)cc1	i	4.6µM	i	4.1µM	i
O=C(c1cccnc1)N1C2CCC1CC(O)(c1ccc(F)cc1)C2 (centres undefined)	i	i	i	i	i
Cn1c(CCCOc2ccc(Cl)cc2Cl)nnc1SCC(=O)Nc1nccs1	i	23µM	i	?	i
COC(=O)c1ccc(Nc2ncnc3c2cnn3-c2ccccc2)cc1	nt	i	nt	i	nt
CCCC(=O)N1CCCC1(C)C(=O)Nc1cc(OC)c(OC)c(OC)c1 (centres undefined)	i	i	i	i	i
Cc1cc(C)c(S(=O)(=O)N(C)CC(=O)NCCCn2ccnc2)c(C)c1	i	i	i	i	i
O=C(O)CN1C(=O)C(=O)N(Cc2ccc(Cl)c(Cl)c2)C1=O	i	i	i	i	i
CS(=O)(=O)c1ccc(Sc2nc3ccccc3s2)c([N+](=O)[O-])c1	-120.9	10.3µM	i	13µM	20.6µM
COc1cc(/C=C(\C#N)C(=O)N2CCOCC2)cc(Br)c1O	i	?	i	?	i
